In the library only some 13% were active in any assay of this set; here they are far more common.
HCV inh – inhibitors of hepatitis C virus infection; Huh7.5.1 HCVcc-Cre infection, luciferase reporter, 44 h; Potency, µM (series often up to 41.8 µM), without a hit: at the highest dose activity change, negative = inhibition, hits mostly inhibitors; 340,000 compounds, 3.4% hits; also: potency is read from the fitted curve at half-maximal effect
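Infectious HCV cell culture screen: compound-treated cells (1,000/well, pre-plated 4 h) are infected with HCVcc-Cre at roughly 0.5 moi and grown 44 h. Infection is quantified by luciferase signal after 15 min substrate incubation at room temperature.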
Pf growth 48h – P. falciparum growth inhibition at 48 hours (one generation); P. falciparum luciferase growth in erythrocytes, 48 h; Potency, µM (titrated, usually from 28.7 µM), without a hit: at the highest dose activity change, negative = inhibition, actives largely listed as inhibitors; 310,000 compounds, 5.9% hits; also: potency is read from the fitted curve at half-maximal effect
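Firefly luciferase activity from engineered P. falciparum reports growth; inhibitors lower the luminescent signal. Cultures contained 2% hematocrit erythrocytes at 0.1% final parasitemia.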
Pf growth 96h – P. falciparum growth inhibition at 96 hours | Potency, µM (doses to about 28.7 µM), for inactives: top-dose activity change, negative = inhibition, hits mostly inhibitors | P. falciparum luciferase reporter growth, 96 h | AID 504834 | 320,000 compounds, 6.9% hits; also: potency is read from the fitted curve at half-maximal effect
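Infected RBCs, 2% Hct / 0.05% parasitemia final; luciferase-reporter P. falciparum; cpd 96 h, 37 C, 5% CO2; luciferase detection reagent; luminescence.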
HCMV inh – blocks human cytomegalovirus replication; HFF cells, HCMV-luciferase reporter, 72 h; hits give low values; activity change, negative = inhibition, % at 57.5 µM; 410,000 compounds, 4.5% hits; AID 1259415; in the data active = activity change below about -60%; inconclusive = no clear call, values can overlap the other calls; inactive = above about -39%
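Luciferase read-out from HCMV-luciferase-infected HFFs (MOI 1 PFU/cell) 72 h post infection at 37C; compounds added after 16 h cell attachment; activity normalized between buffer-only basal and Salinomycin (10uM) inhibitor controls.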
* marks the source's active call; other numbers are inactive results; ? = inconclusive; nt = no result shown; [ ] = another dose, or the depositor's remark. Unless noted, calls follow the shape of the dose curve; as a rule, active = well fitted inhibition curve with a large enough effect; inconclusive = small, poorly fitted or top-dose-only effect, or another doubt; inactive = no such curve, though single readings can be large or run the other way. % is scaled to controls: 0 for no effect and ±100 for the full control effect.

SMILES | HCV inh | Pf growth 48h | Pf growth 96h | HCMV inh
CCN1CCOC(=O)C1CC(=O)Nc1ccc(Br)cc1 (centres undefined) | nt | nt | nt | 16
O=C(N/N=C/c1ccc(Sc2nc3ccccc3s2)c([N+](=O)[O-])c1)c1ccccn1 | ? | ? | 10µM* | -19
COC(=O)[C@@]1(Cc2ccc(F)cc2)[C@H]2c3cc(C(=O)N(C)C)n(Cc4ccc(OC)c(OC)c4)c3C[C@H]2CN1C(=O)c1ccccc1 | 5%[8.37 µM] | ? | 5.2µM* | 18
Cc1c(C(=O)N(Cc2ccc(N(C)C)cc2)CC2CCCO2)oc2ccccc12 (centres undefined) | -7% | -21% | 4.1µM* | ?
O=C(c1cc2cc(Cl)cc(Cl)c2oc1=O)N1CCOCC1 | ? | 15% | 8.3µM* | -2
CC(=O)NCCc1ccc(S(=O)(=O)Nc2ccc(NC(=O)c3ccc(F)cc3)cc2)cc1 | 10µM* | -16% | ? | 61
CC1CCN(S(=O)(=O)c2ccc3nc(N4CCN(c5ccccc5)CC4)ccc3c2)CC1 | 17% | -3% | 10µM* | ?
O=S1(=O)N=C(Nc2cccc(C(F)(F)F)c2)c2ccccc21 | nt | nt | nt | -27
C/C=C/c1ccc(OCC(O)CNCC(c2ccc(OC)cc2)N(C)C)c(OC)c1 (centres undefined) | -18% | ? | ? | 35
O=C1CC(c2ccccc2)CC2=C1C=Nc1ccccc1N2 (centres undefined) | -27% | ? | ? | -77*
CSc1ccc(C(=S)N2CCN(C(c3ccccc3)c3ccccc3)CC2)cc1 | -2% | nt | 5.2µM* | -2
Cc1nc2cccnc2n1-c1cccc(C(=O)NCCc2ccc(S(N)(=O)=O)cc2)c1 | nt | nt | nt | 42
O=C(CN1CCN(C(=O)c2cncn2-c2ccccc2)CC1)Nc1ccccc1Cl | 26% | ? | 15µM* | -14
S=C(NCc1ccc2c(c1)OCO2)NC1CCN(Cc2ccccc2)CC1 | ? | 2% | 10% | -78*
CCN(c1ccccc1)S(=O)(=O)c1ccc(C(=O)N2CCN(c3ccccc3)CC2)cc1 | ? | nt | nt | 5
COc1ccc(SCCN2CCN(C)CCC2=O)cc1 | 6% | 6% | 40% | 42
CCN(C(=O)c1ccc(N2CC3CC(C2)c2cccc(=O)n2C3)c(NC(=O)c2ccncc2)c1)c1cccc(C)c1 (centres undefined) | 15% | ? | 0% | -75*
COc1ccc(C(CC(=O)N2CCCC2)c2c(OC)cc(OC)c3ccc(=O)oc23)cc1 (centres undefined) | 2.8µM* | ? | ? | -22
COc1ccc(S(=O)(=O)n2ccc(-c3ccc4c(c3)CCC(C)(C)O4)n2)cc1 | -74% | 10µM* | 9.3µM* | -85*
CN(C)S(=O)(=O)N1CCN(c2ccnc3cc(Cl)ccc23)CC1 | -18% | -19% | 0% | nt
COCCN1C(=O)c2[nH]nc(-c3ccccc3O)c2C1c1ccc(OCc2ccccc2)c(OC)c1 (centres undefined) | nt | nt | nt | -103*
COc1ccc(NS(=O)(=O)c2ccc3c(c2)CCCN3C(C)=O)cc1 | 22% | -9% | ? | ?
CC(NC(=O)c1ccco1)C(c1cccs1)N1CCN(c2ccccc2)CC1 (centres undefined) | -17% | 12µM* | 13µM* | -30
CCCS(=O)(=O)c1ccc(COC(=O)Cc2ccc([N+](=O)[O-])cc2)cc1 | -6% | -28% | 2.9µM* | 0
Cc1ccc(S(=O)(=O)N2CCCC2c2cccnc2)cc1 (centres undefined) | 12% | ? | 3% | 51
COc1cc(C(=O)NCC(c2cccnc2)N2CCc3ccccc32)cc(OC)c1OC (centres undefined) | nt | nt | nt | -22
CSc1cccc(Nc2nc3c(S(=O)(=O)c4ccccc4)nnn3c3ccc(Cl)cc23)c1 | nt | nt | nt | -2
COCCCn1c(N)c(C(=O)NCCC(C)C)c2nc3ccccc3nc21 | 8.9µM* | ? | ? | -27
O=C(c1cccn2c(=O)c3cc(Cl)ccc3nc12)N1CCN(Cc2ccc3c(c2)OCO3)CC1 | 14% | ? | -4% | -29

Source: PubChem
